This is an account of results in PubChem BioAssay (NCI).

Several values for one entry are separate records, joined by “and”; a condition that tells them apart may be missing. Identical values can stand only once. About 83,000 compounds went through this panel and 20% of them were active in at least one assay; those are over-represented in the sample as a whole.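 Cells were grown in 96-well plates and exposed to the test compound at a single concentration for 48 hours; results are reported as percent growth, with values below 10 considered active.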 Activity calls are given as the source filed them.

For this experiment, the system named is MDA-MB-468 breast. The experiment in a line: NCI-60 one-dose screen, 48 h (100 = growth as untreated, 0 = no growth, -100 = all killed). Particulars: 10 µM unless noted.
With `Cc1cc2nc(CN)[nH]c2cc1C`, the growth was 103% (inactive). To `CCCCCCCCCCCCSC1=C(Cl)C(=O)C(OC)=C(OC)C1=O` belongs 20.9% (inactive). The value for `CCOC(=O)C(=Cc1ccc(C#N)cc1)C(=O)OCC` was 15.6% (inactive). To `CCCCOc1c(N)cccc1C(=O)OCCN(CC)CC` belongs 112% (inactive); to `O=CN1N=C(c2cccc(Nc3ccnc4cc(Cl)ccc34)c2)CC1c1ccccc1` (stereo not given), 13% (inactive).

Turning to `NS(=O)(=O)c1ccc(Nc2nc(SCC(=O)c3ccc(Cl)cc3)nc3ccccc23)cc1`, the growth was 82.4% (inactive).

For `COc1cccc(C2C3=C(COC3=O)N(CCO)c3cc4c(cc32)CCC4)c1` (stereo not given), the growth is -51.6% (active).

In the case of `S=C(NCc1ccccc1)NCc1ccccc1`, the growth is 101% (inactive). The value for `CC1CCc2c(C(=O)Nc3ncc(Cc4cccc([N+](=O)[O-])c4)s3)csc2C1` (stereo not given) was 12.3% (inactive); that for `Nc1ncnc2c1ncn2C1OC(CO)C(O)C1O` (stereo not given) was 116% (inactive) and -13.3% (active); that for `COc1ccc2[nH]c(O)c(N=NC(=O)c3oc4ccccc4c3C)c2c1` was 19.9% (inactive).

Regarding `C=C1C(=O)O[C@H]2[C@H]1CC/C(COC(=O)N1CCC[C@H]1C(=O)Nc1ccc(OC)c(C(N)=O)c1O)=C\CC[C@@]1(C)O[C@@H]21`, the growth was -4.47% (active). `CCCC(=O)NC(c1cccnc1)c1cc(C(C)(C)C)c2cccnc2c1O` (stereo not given): the growth is -20.4% (active). To `COc1ccccc1Cn1cc(C#N)c(N)c1C(=O)c1ccc(Br)cc1` belongs 72.2% (inactive); to `C/C(=N\O)C(=O)NCCCCCC(=O)Nc1ccccc1`, 114% (inactive). To `O=C(/C(=N/O)S(=O)(=O)c1ccccc1)c1cccs1` belongs 101% (inactive); to `N=C1CCC(=N)c2c1c(O)c1ccccc1c2O`, 93.7% (inactive); to `Cc1cc(=O)n2n1-c1ccc(Cl)cc1NC(=O)C2`, 101% (inactive). The value for `COc1ccc(/C=C2/C(=O)ON=C2C)cc1` was 103% (inactive).

Regarding `COc1ccc(Oc2nc(Nc3ccc(N4CCOCC4)cc3)ncc2NC(=O)Nc2cc(OC)cc(OC)c2)cc1`, the growth is 25.3% (inactive). To `CN(C)CCCC(=O)Nc1ccc(Cn2nnc3c2C(=O)c2nnn(Cc4ccc(NC(=O)CCCN(C)C)cc4)c2C3=O)cc1` belongs -62.7% (active); to `CSc1nnc2c(=O)n(C)c(=O)n(C)c2n1`, 108% (inactive); to `O=C(Nc1ccccc1)Oc1cccc2cccnc12`, 96.9% (inactive). With `Cc1ccc(NS(=O)(=O)c2ccccc2)c(NS(=O)(=O)c2ccccc2)c1`, the growth is 104% (inactive). To `Cc1ccc(C2CC(c3cccc(Nc4ccncc4)c3)=NN2c2ccccc2)cc1` (stereo not given) belongs -78.5% (active); to `O=S1SC(c2ccccc2)=NN1c1cc(F)cc(F)c1` (stereo not given), 44.4% (inactive); to `O=C(Nc1nc2cccc(-c3ccc(CN4CCS(=O)(=O)CC4)cc3)n2n1)C1CC1`, 41.5% (inactive). The value for `CCN(CC)CCN1C(=O)c2c(c3c4cc(Br)ccc4[nH]c3c3ccc4ccccc4c23)C1=O` was -80.7% (active). `COc1cc(NC2CCCCC2O)c2nc(-c3ccc(Cl)cc3)ccc2c1` (stereo not given): the growth is 98.6% (inactive) and 62.5% (inactive). The value for `O=C(NN1C(=O)CSC1c1ccc(Cl)cc1)c1cccnc1` (stereo not given) was 115% (inactive); that for `Nc1ccccc1NC(=O)CCCCCCC(=O)Nc1ccc2c(c1)/C(=C/c1ccc[nH]1)C(=O)N2` was 32.9% (inactive); that for `CN(C)CCCCNc1ccc(NCCCCN(C)C)c2c1C(=O)c1c(O)ccc(O)c1C2=O` was 96.8% (inactive). Regarding `O=C1ON=[N+](c2ccc(Cc3ccc([N+]4=NOC(=O)C4CN4CCOCC4)cc3)cc2)C1CN1CCOCC1` (stereo not given), the growth is 11.4% (inactive). The value for `CC(=O)C1CCC(C)=CC1=O` (stereo not given) was 116% (inactive); that for `COC(=O)c1c2c(n3ccc(C)cc13)C(=O)c1ccccc1C2=O` was 86.3% (inactive). The value for `COc1ccc(/C=N/Nc2nc(N/N=C/c3ccc(OC)cc3O)nc(N3CCOCC3)n2)c(O)c1` was 63.1% (inactive).

For the compound `COc1cc2c3c(c(=O)oc2cc1OS(=O)(=O)c1ccc(C(F)(F)F)cc1)CCCCC3`, the growth is 67% (inactive). As for `CCN1C(=O)N(CC)C2C1NN=c1s/c(=C3\C(=O)N(CC(C)C)c4ccccc43)c(=O)n12` (stereo not given), the growth is 6% (active). The value for `Cc1cc(=O)c2c(C)ccc(C)c2[nH]1` was 96.8% (inactive); that for `CC1=C2CC/C(C)=C/CC[C@]3(C)O[C@H]3CC/C(C)=C/[C@H]2OC1` was 98.6% (inactive).
